Results reported in PubChem BioAssay.
Active and inactive are the calls of the source.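 How the source made its calls, unless noted: active means visual image review flags a hit and inhibition of aggregation exceeds 20%; inconclusive means visual hit but inhibition at or below 20%; inactive means no hit on visual image review.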

Experiment: inhibitors of TNFa-induced NFkB p65 translocation, primary screen, imaging, HUVEC, MLSMR starter and 10KST1 sets (AID 438;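 active means inhibition above 20% together with a positive visual image hit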;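 further: compound added about 3h40 before a 20 min TNFalpha stimulation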;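 on inhibition: signal is the nuclear over cytoplasmic p65 intensity ratio per well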)
Conditions: HUVEC TNFa-induced p65 nuclear translocation; cell count: measured here: nuclei count (cytotoxicity indicator), at 2.08 µM; inhibition: at 2 µM, stronger effect = higher value, 0% TNFa-plus-vehicle, 100% no-TNFa wells

Row | Compound | cell count | inhibition
1 | O=C(NCC1CCCO1)C1CCC(CNS(=O)(=O)c2ccccc2)CC1 (centres undefined) | 341 | 8.1% (inactive)
2 | Cc1ccc(C2C(C(=O)c3sc(C)nc3C)=C(O)C(=O)N2CCN(C)C)o1 (centres undefined) | 387 | -7.6% (inactive)
3 | O=C(Nc1nc2c(s1)CCCC2)C1COc2ccccc2O1 (centres undefined) | 695 | -13.1% (inactive)

Experiment: reduction of polyQ htt aggregates in cells – imaging, exon1htt(103Q)mCFP cells, high-content imaging, primary screen (AID 483);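 further: compound exposure lasted 3 days before fixation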;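 on nuclei count: percent of the per-plate median nuclei count of sample wells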
Conditions: exon1htt(103Q)mCFP cell line, aggregate imaging, at 2 µM; inhibition of aggregation: stronger effect = higher value; nuclei count: measured here: cell count, toxicity

Row | Compound | nuclei count [%] | inhibition of aggregation
4 | CCOCCCNC(=O)CS(=O)(=O)Cc1nc(-c2cccc(OC)c2)oc1C | 65.2 | 16% (inactive)
5 | Cc1ccc(Br)cc1S(=O)(=O)N1CCN(c2ccccc2)CC1 | 108 | -16% (inactive)
6 | Cn1c(=O)c(=O)n(C)c2cc(S(=O)(=O)N3CCN(c4cccc(C(F)(F)F)c4)CC3)ccc21 | 107 | -18.8% (inactive)
7 | Cc1cccc(N2CCN(C(=O)C3CCCN(S(=O)(=O)c4c(C)noc4C)C3)CC2)c1C (centres undefined) | 102 | -11.6% (inactive)
8 | COc1ccc(-n2c(SCC(=O)N3CCCCC3C)nnc2-c2cccnc2)cc1 (centres undefined) | 93.6 | 24.3% (inactive)
9 | NCc1cccc(-n2cccn2)c1 | 96.4 | 1.2% (inactive)
10 | COC(=O)CSC1=C(C#N)C(c2ccccc2)CC(=O)N1 (centres undefined) | 89.5 | -2.2% (inactive)
11 | Oc1ccc(N2CCN(C(c3ccncc3)c3nnnn3C3CCCC3)CC2)cc1 (centres undefined) | 101 | -5.2% (inactive)
12 | CCc1nc2scc(-c3ccccc3)c2c(=O)n1N | 98.5 | 0% (inactive)
13 | CN(Cc1cccs1)C(=O)CCc1ccc(S(=O)(=O)N2CCOCC2)cc1 | 94 | -10.3% (inactive)
14 | CC1=C(C(N)=O)C(c2ccccn2)n2nc(SCc3ccccc3)nc2N1 (centres undefined) | 93 | 3.9% (inactive)
15 | CCOc1ccc(NC(=O)c2ccccc2O)cc1 | 71.8 | 9.7% (inactive)
16 | O=S(=O)(c1ccc2ccccc2c1)N1CCCCC1 | 104 | 7% (inactive)
17 | N#CC1=C(N)OC(c2ccccc2)=C(C#N)C1c1ccc2c(c1)OCO2 (centres undefined) | 112 | 6% (inactive)
18 | Cc1cc(C)c2c(=O)n(CC(=O)NCCCN3CCOCC3)sc2n1 | 118 | 1.1% (inactive)
19 | COC(=O)CNC(=O)COC(=O)c1cc(Cl)cc(Cl)c1N | 112 | -2% (inactive)
20 | CCOc1ccc(NCc2nnc(SCC(=O)Nc3cc(C)on3)n2-c2ccccc2OC)cc1 | 101 | -6.4% (inactive)

Row | Compound | nuclei count [%] | inhibition of aggregation
21 | CCN(CC)CCNC(=O)c1ccc(CS(=O)(=O)c2ccc(Br)cc2)o1 | 103 | -11.8% (inactive)
22 | CCCn1c(=NC(C)=O)c(C#N)cc2c(=O)n3cccc(C)c3nc21 | 99.9 | 0.6% (inactive)
23 | CCn1c(=O)c(C(=O)Nc2cccnc2)c(O)c2ccccc21 | 105 | 7% (inactive)
24 | Cc1cccc(C2CC(c3ccccc3)Nc3nc(N)nn32)c1 (centres undefined) | 114 | 7.7% (inactive)
25 | CCOC(=O)CN1CC23C=CC(O2)C(C(=O)Nc2ccc(C(C)=O)cc2)C3C1=O (centres undefined) | 127 | -2.6% (inactive)
26 | COc1ccccc1CNC(=O)C1CCCN(S(=O)(=O)c2cccc3cccnc23)C1 (centres undefined) | 102 | -33.4% (inactive)
27 | COc1ccc(C2=NO[C@@H]3C(=O)N(c4ccc5c(c4)OCCO5)C(=O)[C@H]23)cc1OC | 111 | -8.9% (inactive)
28 | CCOC(=O)c1ccccc1NC(=O)CSc1nnc(COc2ccccc2C)n1C | 97.3 | 11.9% (inactive)
29 | COC(=O)c1sc(N2C(=O)C(O)=C(C(=O)c3ccc(C)o3)C2c2ccc(F)cc2)nc1C (centres undefined) | 96.6 | 10.4% (inactive)
30 | CCN(CCNC(=O)CS(=O)(=O)Cc1nc(-c2cccc(OC)c2)oc1C)c1ccccc1 | 121 | -16.4% (inactive)
31 | CN(CCNS(=O)(=O)c1ccc2c(c1)oc(=O)n2C)Cc1ccccc1 | 95.2 | -7.2% (inactive)
32 | CC1CCN(c2nc3c(c(=O)[nH]c(=O)n3C)n2CCSc2ncccn2)CC1 | 83.9 | -8.6% (inactive)
33 | COc1cc2c(C)nc(C)c(C#N)c2cc1OC | 85.6 | -17.8% (inactive)
34 | COc1ccc(N(CC(=O)Nc2ccc(F)c(Cl)c2)S(=O)(=O)c2c(C)noc2C)cc1 | 99 | -8.2% (inactive)
35 | Cc1nc2ncnn2c(N2CCC(C(=O)NC3CCCC3)CC2)c1Cc1ccccc1 | 116 | -20.2% (inactive)
36 | CCC(C)(C)NC(=O)C(c1ccco1)N(C(=O)Cn1nnc2ccccc21)c1ccc2c(c1)OCO2 (centres undefined) | 86 | 14.5% (inactive)
37 | Fc1cccc(NCc2cn3ccccc3n2)c1 | 91.8 | -73.5% (inactive)
